Here are results for 33 compounds from paper PMC5540273 (PLoS ONE, 2017).
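Also: KINOMEscan kinase panel screen.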

The subject of the assay is CASK. The note with it: concentration: 1 μM, replicates: in singlicate; n = 1.
`O=C(Nc1n[nH]c2cc(-c3cccs3)ccc12)C1CC1` [SB-731284]: the “%Inh” value came out at 49%.
For `Fc1cc(Cl)ccc1Nc1ccnc2cc(-c3ccc(CN4CCSCC4)o3)ccc12` [GW560106] the value was 0%; for `Fc1cc(Cl)ccc1Nc1ccnc2cc(-c3ccc(CN4CCOCC4)o3)ccc12` [GW560109], 16%.
For `COc1ccc(NC(=O)c2ccoc2)cc1-c1ccc(C(=O)NCC2CC2)cc1` [GW810437], the “%Inh” value was found to be 13%.
Turning to `COC(=O)Nc1nc2ccc(Oc3ccc(CC(=O)Nc4cc(C(F)(F)F)ccc4F)cc3)cc2[nH]1` [GW680903], the “%Inh” value amounted to 0%.
For the compound `O=C(Nc1n[nH]c2nc(-c3cccc(O)c3)ccc12)C1CC1` [SB-711805], the “%Inh” value worked out at 0%.
With `Cc1cccc(Nc2nc(N[C@H]3CCCC[C@H]3N)ncc2C(N)=O)c1.Cl` [GSK986310], the “%Inh” value came out at 56%.
On to `CCn1c(-c2nonc2N)nc2c(-c3ccccc3)ncc(OCCCN)c21.O=C(O)C(F)(F)F.O=C(O)C(F)(F)F` [GSK260205], for which the “%Inh” value is 1%.
Consider `COc1ccc(C)c(Nc2ccnc(Nc3ccc(-c4cnc[nH]4)cc3)n2)c1.Cl` [GW784041], for which the “%Inh” value was found to be 0%.
For the compound `CS(=O)(=O)c1cccc(CNc2nc(Nc3ccc4c(c3)CCC(=O)N4)ncc2C(F)(F)F)c1`, the “%Inh” value is reported as 0%.
As to `O=C(O)C(F)(F)F.O=c1[nH]ccc2nc(N[C@@H]3CCNC3)nc(Nc3ccc4c(c3)S(=O)(=O)CC4)c12` [GSK2181306], the “%Inh” value was 15%.
Consider `COc1cc(Nc2nccc(N3CCC(NS(=O)(=O)c4ccc(NC(C)=O)cc4)CC3)n2)cc(OC)c1OC` [GSK1379825], for which the “%Inh” value is 19%.
Consider `CN(C)CCNS(=O)(=O)c1ccc(-c2ccnc3[nH]ccc23)cc1` [GSK977620], for which the “%Inh” value is recorded as 3%.
For `Nc1cccc(-c2ccc3c(N)n[nH]c3c2)c1` [GSK2193613], the “%Inh” value is reported as 13%.
For `Cc1ccc(NC(=O)c2ccnc(N3CCCCC3)c2)cc1-c1ccc(C(=O)NCC2CC2)cc1` [GW775610], the “%Inh” value came out at 0%.
`c1ccc(Oc2ccc(Nc3ccnc4cc(-c5ccc(CN6CCCCC6)o5)ccc34)cc2)nc1` [GW567143]: the “%Inh” value is on record as 49%.
Take `CC(C)c1nc(-c2cccc(NS(=O)(=O)c3c(F)cccc3F)c2)c(-c2ccnc(Nc3ccc(N4CCOCC4)nc3)n2)s1.Cl` [GSK1723980]: the “%Inh” value is 92.1%.
For `CN(c1ccc(NC(=O)N2CCN(CCCN3CCOCC3)CC2)cc1)c1ccnc(Nc2ccc(CS(C)(=O)=O)cc2)n1.Cl` [GW830899], the “%Inh” value came to 0%.
Regarding `Cn1cc(-c2ccc3c(c2)CCN3C(=O)Cc2cc(F)cc(F)c2F)c2c(N)ncnc21` [GSK2634140], the “%Inh” value is 3%.
`CC(C)NCC(Cc1ccccc1)NC(=O)c1cc(Br)c(-c2ccnc3[nH]ccc23)s1.Cl.Cl` (stereo not drawn) [GSK1383281]: the “%Inh” value amounted to 0%.
Turning to `COc1cccc(C2=C(Nc3cccc(O)c3)C(=O)NC2=O)c1` [SB-390771], the “%Inh” value is 28%.
`COc1cccc(CC(=O)N2CCc3cc(-c4cn(C)c5ncnc(N)c45)ccc32)c1` [GSK2608899]: the “%Inh” value is reported as 16%.
Take `O=C(Nc1n[nH]c2nc(-c3ccccc3O)ccc12)C1CC1` [SB-711880]: the “%Inh” value is listed as 13%.
On to `N#CC1(c2cccc(C(=O)Nc3cccc(Oc4ccc5nc(NC(=O)C6CC6)sc5n4)c3)c2)CC1`, for which the “%Inh” value came to 16%.
Regarding `COc1cc(Nc2nccc(N3CCC(NC(=O)Nc4ccc5c(c4)OCO5)C3)n2)cc(OC)c1OC` (stereo not drawn) [GSK1379766], the “%Inh” value was 4%.
For the compound `Cc1ccc(-c2ccc3occ(-c4ccc(S(C)=O)cc4)c3c2)nn1` (stereo not drawn), the “%Inh” value is 0%.
For `CN(c1ccc(F)c(NC(=O)c2cccc(OC(C)(C)C#N)c2Cl)c1)c1ccc2nc(NC(=O)C3CC3)sc2n1` the value was 0%; for `CN(c1ccc2c(c1)nc(NCc1ccccc1)n2C)c1ccnc(Nc2ccc(CS(C)(=O)=O)cc2)n1.Cl` [GW811603], 0%.
For `Nc1ncc(-c2ccc3nccc(-c4ccncc4)c3c2)cc1S(=O)(=O)N1CCCCC1` [GSK1693850] the value was 24%; for `Nc1ncc(-c2cn[nH]c2)c2scc(-c3ccc4c(c3)CCN4C(=O)Cc3ccccc3)c12` [GSK2593067], 13%; for `CN(C)c1ncnc2nc[nH]c12` [SKF-31736], 41%.
Consider `Cl.Cl.NC(CNC(=O)c1cc(Br)c(-c2ccnc3[nH]ccc23)s1)c1ccccc1` (stereo not drawn) [GSK1322949], for which the “%Inh” value came to 38%.
For `CNc1nccc(-c2ccc3c(N)n[nH]c3c2)n1` [GSK2206003] the value was 21%.
